Measurements published in PubChem BioAssay AID463173 (ICCB-Longwood Screening Facility, Harvard Medical School, 2010).
In all, about 52,000 compounds went through this assay and about 1,700 (3.3%) were called active. The sample as a whole holds a higher share of actives than the screen did. Unmarked numbers belong to inactive results. Cut-off read from the data, not from the text of the source: active = survival mostly below about 52% (no sharp cut-off); inactive = mostly above about 56%.

Test system: Wild type
Assay: growth inhibition of S. aureus wild type versus tarO mutant, primary screen, teichoic acid synthesis inhibitors, RN4220, OD600 (AID 463173)
Details: S. aureus RN4220 wild type/DeltatarO growth, OD600, 18 h, active compounds read low, screened at 18.75 µg/mL (by protocol)

Q: `COc1ccc(S(=O)(=O)N(CC(=O)Nc2ccccc2Br)Cc2ccccc2)cc1` was tested. Which survival did it give?
A: 77%

Q: `COc1cc(NS(=O)(=O)c2cc(Br)cc3c2N(C(C)=O)C(C)C3)cc(OC)c1` (centres undefined) was tested. Which survival did it give?
A: -3% (active)

Q: For `Cc1cccc(CNC(=O)Cc2csc3ccccc23)c1`, which survival is on record?
A: 116%

Q: `CCOC(=O)c1cccc(NC(=O)CSc2ncc3c(n2)-c2ccc(Cl)cc2N(Cc2ccccc2)S3(=O)=O)c1` was tested. Which survival did it give?
A: 87%

Q: Which survival does the source give for `Cc1cnc(=O)[nH]c1SCC(=O)Nc1nc2ccccc2s1` here?
A: 89%

Q: Which survival does the source give for `COc1ccc(Br)cc1C1Sc2ccccc2NC2=C1C(=O)c1ccccc12` (centres undefined) here?
A: 41%

Q: Which survival does the source give for `Cn1cnc(S(=O)(=O)N2CCCC(C(=O)Nc3ccc(OC(F)(F)F)cc3)C2)c1` (centres undefined) here?
A: 19%

Q: `Cc1cccc(CNC(=O)CCn2ccc3cc(S(=O)(=O)N4CCCC4)ccc32)c1` was tested. Which survival did it give?
A: 76%

Q: Which survival does the source give for `Cc1ccc(O)c(-c2n[nH]c3c2C(c2ccc(F)cc2)N(Cc2ccco2)C3=O)c1` (centres undefined) here?
A: 2% (active)

Q: With `Cc1c(C(=O)OCc2ccccc2)[nH]c2c1C(=O)CC(c1ccc(Cl)cc1)C2` (centres undefined) as the molecule, how does the survival read?
A: 99%

Q: With `Cc1ccnc(NC(c2cccc(O)c2)c2ccc3ccc(C)nc3c2O)c1` (centres undefined) as the molecule, how does the survival read?
A: 74%

Q: How did the survival turn out when `COc1ccc(C2C=C(c3ccc(F)cc3)Nc3nc(-c4ccc(Cl)cc4)nn32)cc1` (centres undefined) was run?
A: 105%

Q: How did the survival turn out when `CCOc1ccc(-c2nnc(SCC(=O)NCc3ccccc3Cl)o2)cc1` was run?
A: 85%

Q: Which survival does the source give for `O=C(CCc1ccccc1)NC1CC(=O)N(c2ccccc2)C1` (centres undefined) here?
A: 78%

Q: With `Cc1ccc(NC(=O)N2CCC(CN3CCC(C)CC3)CC2)cc1F` as the molecule, how does the survival read?
A: 82%

Q: With `Cc1ccc(NC(=O)CN2CCCN(Cc3cc(C)ccc3C)S2(=O)=O)c(Cl)c1` as the molecule, how does the survival read?
A: 55%

Q: Which survival does the source give for `Cc1cccc(-c2nc(S(=O)(=O)c3ccc(Cl)cc3)c(N3CCCCCC3)o2)c1` here?
A: 41%

Q: For `CSc1nc2sc3c(c2c(=O)n1-c1ccc(C)cc1)CCCC3`, which survival is on record?
A: 51%

Q: With `CCOc1ccc(NC(=O)N2CCC(CN3CCCCCC3)CC2)cc1` as the molecule, how does the survival read?
A: 111%

Q: With `Cc1nn(-c2nc(-c3ccc(F)cc3)cc(C(F)(F)F)n2)c(C)c1Cl` as the molecule, how does the survival read?
A: -2% (active)

Q: Which survival does the source give for `Cc1cc2ccccc2n1-c1ccc(C(=O)N2CCC(C(=O)NCc3ccc(F)cc3)CC2)s1` here?
A: 1% (active)

Q: How did the survival turn out when `Cn1nc(C(=O)NCCc2ccc(Cl)cc2)c2c1-c1ccccc1SC2` was run?
A: 82%

Q: How did the survival turn out when `O=C(CC1N=C2c3ccccc3N=C(SCc3ccccc3F)N2C1=O)NCc1cccs1` (centres undefined) was run?
A: 75%

Q: Which survival does the source give for `Cc1ccc(Cl)cc1-n1c(=O)c2sc3ccccc3c2n(Cc2ccccc2)c1=O` here?
A: 77%

Q: With `COC(=O)c1c(NC(=O)COc2cccc(C(F)(F)F)c2)sc2c1CCCC2` as the molecule, how does the survival read?
A: 72%

Q: `Cc1cccc(Cn2c(CNC(=O)c3ccccc3)nc3ccccc32)c1` was tested. Which survival did it give?
A: 84%

Q: How did the survival turn out when `CCC(=O)Nc1sc2c(c1C(=O)Nc1ccc(OC)cc1)CCC(C(C)(C)C)C2` (centres undefined) was run?
A: 2% (active)

Q: How did the survival turn out when `Cc1ccc(CCNC(=O)c2ccc(CSCc3ccccc3C)o2)cc1` was run?
A: 0% (active)

Q: Which survival does the source give for `COc1ccc(-c2noc(CN(C(=O)c3cc(OC)c(OC)cc3OC)C(C)C)n2)cc1` here?
A: 86%

Q: Which survival does the source give for `COC(=O)c1ccccc1NC(=O)C1=C(C)C(=O)OC12CCCCCC2` here?
A: 91%

Q: Which survival does the source give for `COc1ccc(Cn2c(CNS(=O)(=O)c3ccc4c(c3)CCCC4)nc3cccnc32)cc1` here?
A: 133%

Q: `COc1ccccc1NC(=O)CSc1ncc2c(n1)-c1cc(Cl)ccc1N(C)S2(=O)=O` was tested. Which survival did it give?
A: 73%

Q: How did the survival turn out when `CCOc1ccc(NC(=O)CN(c2ccc(Cl)cc2C)S(=O)(=O)c2ccccc2)cc1` was run?
A: 77%

Q: Which survival does the source give for `COc1ccc(NC(=O)Cn2c(=O)n(CCC(=O)NCCc3ccc(OC)c(OC)c3)c(=O)c3ccccc32)cc1Cl` here?
A: 92%

Q: Which survival does the source give for `CCOc1ccc(C(=O)N(Cc2nc(-c3cccc(C)c3)no2)C(C)C)cc1` here?
A: 2% (active)

Q: With `COc1ccc(-c2cc(-c3ccccc3)c(C#N)c(SCC(O)CS(=O)(=O)Cc3ccc(Cl)cc3)n2)cc1` (centres undefined) as the molecule, how does the survival read?
A: 141%

Q: With `CCCSc1nc2c([nH]c3ccccc32)c(=O)n1C` as the molecule, how does the survival read?
A: 87%

Q: For `O=C(CCc1ccccc1)NCc1nc2cccnc2n1Cc1ccc(F)cc1`, which survival is on record?
A: -6% (active)

Q: Which survival does the source give for `CC(=O)N1c2ccccc2N(C)C(=O)C1(C)C` here?
A: 105%

Q: How did the survival turn out when `CCOc1ccc(NS(=O)(=O)c2ccc3[nH]cc(C(=O)NCc4ccccc4)c(=O)c3c2)cc1` was run?
A: 74%

Q: For `Cc1cccc(NC(=O)c2ccc(F)c(S(=O)(=O)N3CCC4(CC3)OCCO4)c2)c1`, which survival is on record?
A: 71%

Q: Which survival does the source give for `COc1cccc2sc(N(Cc3cccnc3)C(=O)Cc3ccccc3)nc12` here?
A: 89%

Q: How did the survival turn out when `O=C(O)c1c(-c2ccccc2)oc2ccc(OCc3ccc(Cl)c(Cl)c3)cc12` was run?
A: 0% (active)

Q: How did the survival turn out when `O=C(CSc1nnc(-c2ccccc2F)o1)Nc1cccc(C(F)(F)F)c1` was run?
A: 60%

Q: With `CCOc1ccccc1CNC(=O)c1ccc(Cn2c(SCc3ccccc3)nc3cccnc32)cc1` as the molecule, how does the survival read?
A: 69%

Q: With `CNC(=S)N(Cc1cccnc1)Cc1cc2cc(OC)ccc2[nH]c1=O` as the molecule, how does the survival read?
A: 112%

Q: `N#Cc1ccc2ccn(CC(N)=O)c2c1` was tested. Which survival did it give?
A: 95%

Q: `CCc1ccc(NC(=O)C2CCCN(S(=O)(=O)c3ccc(F)cc3)C2)cc1` (centres undefined) was tested. Which survival did it give?
A: 75%

Q: How did the survival turn out when `CCOCCCn1c(SCC(=O)OCC)nc2c(sc3ccccc32)c1=O` was run?
A: 136%

Q: Which survival does the source give for `COc1ccc(C(=O)N2CCC(C(=O)Nc3ccc(Cl)cc3)CC2)cc1` here?
A: 122%

Q: Which survival does the source give for `CCCSc1nc2sc3c(c2c(=O)n1-c1ccccc1)CCC(C)C3` (centres undefined) here?
A: 1% (active)

Q: For `Cc1ccc(NC(=O)c2cc(C)nc3c2c(C)nn3-c2cccc(Cl)c2C)c(C)c1`, which survival is on record?
A: -6% (active)

Q: `Cc1oc2c(c(C)cc3oc(=O)c(CC(=O)NCCc4ccccc4)c(C)c32)c1C` was tested. Which survival did it give?
A: 112%

Q: Which survival does the source give for `COc1cccc(-n2c(=O)c3c(C)c(C(=O)N(C)C)sc3n(Cc3cccc(C)c3)c2=O)c1` here?
A: 10% (active)

Q: How did the survival turn out when `CC(C)(C)C(=O)NCCc1nc2ccccc2n1CCCCOc1ccc(Cl)cc1` was run?
A: 28%

Q: How did the survival turn out when `Cc1ccc(S(=O)(=O)c2nc(-c3cccc(C)c3)oc2N2CCN(c3ccccc3)CC2)cc1` was run?
A: 117%

Q: How did the survival turn out when `CC(C)N(C(=O)Cn1cc(S(=O)(=O)Cc2ccc(Br)cc2)c2ccccc21)C(C)C` was run?
A: 80%

Q: `Cc1ccc2cccc(NC(=O)C(C)Oc3ccc(C)c(C)c3)c2n1` (centres undefined) was tested. Which survival did it give?
A: 83%

Q: With `COc1ccc(C2C(=O)N(C3CCC(C)CC3)CC(=O)N2C2CCCCC2)cc1OC` (centres undefined) as the molecule, how does the survival read?
A: 64%
